Results published in PubChem BioAssay AID1159580 (chemical genetic matrix, 2015).
Several values for one entry are separate records, joined by “and”; a condition that tells them apart may be missing. Equal entries are not always repeated. Out of some 5,500 compounds screened, about 2,000 (36%) were called active. About 18% were inconclusive and are not listed. Cut-off read from the data, not from the text of the source: active = normalized growth mostly below about 0.91 (no sharp cut-off); inconclusive = no clear call, values can overlap the other calls; inactive = mostly above about 0.92. The list shows a part of the results.

Experiment: chemical genetic growth profiling, strain panel (AID 1159580);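 note: tested at 20 µM; growth read once vehicle control cultures reached saturation at 30 °C; 1 = growth at the plate median or of vehicle wells; lower values mean less growth of the strain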
Settings: growth OD

Measured: normalized growth

O=C(O)c1cc(=O)c2ccc(Cl)cc2[nH]1
inactive: S. cerevisiae deletion strains, locus YJR043C, strain POL32, stronger effect = lower value 1.03 | S. cerevisiae deletion strains, locus YJR075W, strain HOC1, stronger effect = lower value 1.02 and 1 | S. cerevisiae deletion strains, locus YKL009W, strain mrt4, stronger effect = lower value 0.99 | S. cerevisiae deletion strains, locus YKL068W, stronger effect = lower value 0.995 | S. cerevisiae deletion strains, locus YKL085W, strain MDH1 (second series), stronger effect = lower value 0.982 | S. cerevisiae deletion strains, locus YKL085W, strain MDH1, stronger effect = lower value 0.982 | S. cerevisiae deletion strains, locus YKL160W, strain elf1, stronger effect = lower value 1.05 | S. cerevisiae deletion strains, locus YKL190W, strain CNB1, stronger effect = lower value 1.01 | S. cerevisiae deletion strains, locus YKR001C, strain vps1, stronger effect = lower value 0.998 | S. cerevisiae deletion strains, locus YKR026C, strain gcn3, stronger effect = lower value 1.01 | S. cerevisiae deletion strains, locus YKR091W, strain srl3, stronger effect = lower value 1.01 | S. cerevisiae deletion strains, locus YLL001W, strain dnm1, stronger effect = lower value 1.02 | S. cerevisiae deletion strains, locus YLL026W, stronger effect = lower value 1.02 | S. cerevisiae deletion strains, locus YLL041C, strain sdh2, stronger effect = lower value 1.03 | S. cerevisiae deletion strains, locus YLR027C, strain aat2, stronger effect = lower value 1.03 | S. cerevisiae deletion strains, locus YLR039C, strain RIC1, stronger effect = lower value 1.02 | S. cerevisiae deletion strains, locus YLR058C, strain SHM2, stronger effect = lower value 1.02 | S. cerevisiae deletion strains, locus YLR102C, strain apc9, stronger effect = lower value 0.986 | S. cerevisiae deletion strains, locus YLR221C, strain rsa3, stronger effect = lower value 0.988 | S. cerevisiae deletion strains, locus YLR258W, strain gsy2, stronger effect = lower value 1.03 | S. cerevisiae deletion strains, locus YLR262C, strain YPT6 (second series), stronger effect = lower value 1 | S. cerevisiae deletion strains, locus YLR262C, strain YPT6, stronger effect = lower value 1.05 | S. cerevisiae deletion strains, locus YLR268W, strain sec22, stronger effect = lower value 0.986 | S. cerevisiae deletion strains, locus YLR320W, strain mms22, stronger effect = lower value 1.01 | S. cerevisiae deletion strains, locus YLR330W, strain CHS5, stronger effect = lower value 1.01 | S. cerevisiae deletion strains, locus YLR342W, strain FKS1 (second series), stronger effect = lower value 0.957 | S. cerevisiae deletion strains, locus YLR342W, strain FKS1, stronger effect = lower value 1.02 | S. cerevisiae deletion strains, locus YLR357W, strain rsc2, stronger effect = lower value 1.02 | S. cerevisiae deletion strains, locus YLR370C, strain arc18, stronger effect = lower value 1.02 | S. cerevisiae deletion strains, locus YLR371W, strain rom2, stronger effect = lower value 0.984 | S. cerevisiae deletion strains, locus YLR384C, strain iki3, stronger effect = lower value 1.01 | S. cerevisiae deletion strains, locus YLR418C, strain cdc73, stronger effect = lower value 0.974 | S. cerevisiae deletion strains, locus YML016C, strain PPZ1, stronger effect = lower value 1.02 | S. cerevisiae deletion strains, locus YML032C, strain rad52, stronger effect = lower value 0.996 | S. cerevisiae deletion strains, locus YML120C, strain ndi1, stronger effect = lower value 1.01 | S. cerevisiae deletion strains, locus YML124C, strain tub3, stronger effect = lower value 0.998 | S. cerevisiae deletion strains, locus YMR058W, strain fet3, stronger effect = lower value 1.01 | S. cerevisiae deletion strains, locus YMR078C, strain ctf18, stronger effect = lower value 0.987 | S. cerevisiae deletion strains, locus YMR125W, strain sto1, stronger effect = lower value 1.01 | S. cerevisiae deletion strains, locus YMR129W, stronger effect = lower value 1.01 | S. cerevisiae deletion strains, locus YMR205C, strain PFK2, stronger effect = lower value 1.03 | S. cerevisiae deletion strains, locus YMR223W, strain ubp8, stronger effect = lower value 0.968 | S. cerevisiae deletion strains, locus YMR231W, strain pep5, stronger effect = lower value 1.01 | S. cerevisiae deletion strains, locus YMR263W, strain SAP30, stronger effect = lower value 1.03 | S. cerevisiae deletion strains, locus YMR307W, strain GAS1, stronger effect = lower value 0.978 | S. cerevisiae deletion strains, locus YNL067W, strain RPL9B, stronger effect = lower value 1.03 | S. cerevisiae deletion strains, locus YNL071W, strain lat1, stronger effect = lower value 1.01 | S. cerevisiae deletion strains, locus YNL128W, strain TEP1, stronger effect = lower value 1.03 | S. cerevisiae deletion strains, locus YNL153C, strain GIM3, stronger effect = lower value 1.04 | S. cerevisiae deletion strains, locus YNL175C, strain NOP13, stronger effect = lower value 1.01 | S. cerevisiae deletion strains, locus YNL197C, strain WHI3, stronger effect = lower value 1.02 | S. cerevisiae deletion strains, locus YNL209W, strain ssb2, stronger effect = lower value 1.01 | S. cerevisiae deletion strains, locus YNL224C, strain SQS1, stronger effect = lower value 1 | S. cerevisiae deletion strains, locus YNL233W, strain BNI4, stronger effect = lower value 1.03 | S. cerevisiae deletion strains, locus YNL248C, strain rpa49, stronger effect = lower value 1.08 | S. cerevisiae deletion strains, locus YNL250W, strain rad50, stronger effect = lower value 0.982 | S. cerevisiae deletion strains, locus YNL271C, strain bni1, stronger effect = lower value 0.992 | S. cerevisiae deletion strains, locus YNL298W, strain CLA4, stronger effect = lower value 0.999 | S. cerevisiae deletion strains, locus YNL307C, strain MCK1, stronger effect = lower value 0.988 | S. cerevisiae deletion strains, locus YNL322C, strain KRE1 (second series), stronger effect = lower value 1.06 | S. cerevisiae deletion strains, locus YNL322C, strain KRE1, stronger effect = lower value 1.01 and 1.02 | S. cerevisiae deletion strains, locus YNR049C, strain mso1, stronger effect = lower value 1 | S. cerevisiae deletion strains, locus YNR052C, strain pop2, stronger effect = lower value 0.99 | S. cerevisiae deletion strains, locus YOL006C, strain TOP1, stronger effect = lower value 1.11 | S. cerevisiae deletion strains, locus YOL012C, strain htz1 1.2 | S. cerevisiae deletion strains, locus YOL147C, strain pex11, stronger effect = lower value 0.994 | S. cerevisiae deletion strains, locus YOR001W, strain rrp6, stronger effect = lower value 0.96 | S. cerevisiae deletion strains, locus YOR061W, strain CKA2, stronger effect = lower value 1.01 | S. cerevisiae deletion strains, locus YOR069W, strain VPS5, stronger effect = lower value 1.01 | S. cerevisiae deletion strains, locus YOR070C, strain gyp1, stronger effect = lower value 1.01 | S. cerevisiae deletion strains, locus YOR080W, strain dia2, stronger effect = lower value 1 | S. cerevisiae deletion strains, locus YOR083W, strain WHI5 (second series), stronger effect = lower value 0.989 | S. cerevisiae deletion strains, locus YOR083W, strain WHI5, stronger effect = lower value 1.05 | S. cerevisiae deletion strains, locus YOR106W, strain vam3, stronger effect = lower value 1.05 | S. cerevisiae deletion strains, locus YOR136W, strain idh2, stronger effect = lower value 0.987 | S. cerevisiae deletion strains, locus YOR144C, strain elg1, stronger effect = lower value 0.984 | S. cerevisiae deletion strains, locus YOR184W, strain ser1, stronger effect = lower value 0.985 | S. cerevisiae deletion strains, locus YOR265W, strain rbl2, stronger effect = lower value 1 | S. cerevisiae deletion strains, locus YOR270C, strain vph1, stronger effect = lower value 1.04 | S. cerevisiae deletion strains, locus YOR290C, strain snf2, stronger effect = lower value 1.06 | S. cerevisiae deletion strains, locus YOR316C, strain cot1, stronger effect = lower value 0.994 | S. cerevisiae deletion strains, locus YPL051W, strain arl3, stronger effect = lower value 1.01 | S. cerevisiae deletion strains, locus YPL055C, strain LGE1, stronger effect = lower value 1.07 | S. cerevisiae deletion strains, locus YPL078C, strain atp4, stronger effect = lower value 1.06 | S. cerevisiae deletion strains, locus YPL106C, strain sse1, stronger effect = lower value 1.06 | S. cerevisiae deletion strains, locus YPL240C, strain hsp82, stronger effect = lower value 1.02 | S. cerevisiae deletion strains, locus YPL241C, strain CIN2, stronger effect = lower value 1.01 | S. cerevisiae deletion strains, locus YPR119W, strain clb2, stronger effect = lower value 0.989 | S. cerevisiae deletion strains, locus YPR141C, strain kar3, stronger effect = lower value 0.99 | S. cerevisiae deletion strains, locus YPR163C, strain tif3, stronger effect = lower value 0.986 | S. cerevisiae deletion strains, locus YPR167C, strain met16, stronger effect = lower value 0.989 | S. cerevisiae deletion strains, strain wtn01, stronger effect = lower value 0.98 | S. cerevisiae strains, strain wild type, stronger effect = lower value 1.02
